A selection: hits, their analogues and other compounds. The true share with any hit is near 5.3%.
IMPase inh – qHTS Assay for Identifying the Cell-Membrane Permeable IMPase Inhibitors; Inositol monophosphatase 1 (Rattus norvegicus), P97697; CHO-M1 cells, IP1 accumulation, HTRF TR-FRET ratio; inhibition (IP1 accumulation), % at 46.1 µM; 120,000 tested, under 10 active; active means well fitted curve in the direction sought with a large enough effect in the signal ratio, not every such curve was filed as active; inconclusive means small, poorly fitted or top-dose-only effect, or a change in a side signal; inactive means no such curve, though single readings can be large or run the other way; the % refers to the signal ratio;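 further: cells stimulated with carbachol in lithium chloride buffer; plate controls were DMSO basal wells for no effect and reference inhibitor wells for full effect; higher means more IMPase inhibition seen as more IP1 and lower FRET ratio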
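Measured: the HTRF emission ratio (665/620 nm) plus the 620 nm donor channel, each fitted to the Hill equation to give AC50. Cells were CHO-M1 given compounds up to 46 uM and a 30 min carbachol stimulation at 37C.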
IMPase Li cell – qHTS Assay for Identifying the Cell-Membrane Permeable IMPase Inhibitors: Potentiation with Lithium; CHO-M1 cells, IP1 TR-FRET (IP-One), carbachol + lithium; 210,000 tested, 0.35% active; Potency, µM (top dose mostly 59.4 µM), for inactives: top-dose activity, negative = IMPase inhibition, hits mostly inhibitors;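 further: IP1 builds up when IMPase is blocked and the TR-FRET signal falls; potency means the concentration at half of the fitted maximal effect; plate controls were basal vehicle for no effect and high inhibitor control for full effect; nearly all actives have a fitted effect of over 50% in size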
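Concentration–response in CHO-M1 cells, lithium-potentiated; 30 min at 37C. IP1 detected by competitive TR-FRET after 10 min lysis at RT. Hill-fitted AC50.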
ALOX15B inhib – qHTS Assay for Inhibitors of 15-hLO-2 (15-human lipoxygenase 2); AID 881, 2007; 110,000 tested, 0.56% active; Potency, µM (top dose mostly 57.1 µM), without a hit: top-dose activity change, negative = inhibition, actives largely listed as inhibitors; purified 15hLO-2, xylenol orange hydroperoxide absorbance; Polyunsaturated fatty acid lipoxygenase ALOX15B (Homo sapiens), O15296; further: potency means the concentration at half of the fitted maximal effect; nearly all actives have a fitted effect of over 60% in size
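Purified human 15hLO-2 (50 nM) preincubated 15 min with compound, then 45 uM arachidonic acid for 90 min at RT in 25 mM Hepes pH 7.5, 0.01% Triton X-100. Hydroperoxide detected by Fe-xylenol orange; 573/405 nm absorbance ratio.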
PNC assembly inh – High Content Assay for Compounds that inhibit the Assembly of the Perinucleolar Compartment; PC3M PTB-GFP, PNC prevalence imaging, 16 h; active compounds read low; activity change (PNC), negative = inhibition, % at 10 µM; 140,000 tested, 3.1% active;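 active means readout at or below -70, meaning at least 70% loss of cells showing the perinucleolar compartment, a nuclear body marking cancer cells; inconclusive means readout between -30 and a set limit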;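 further: plate controls were DMSO wells for no effect and camptothecin positive control wells for full effect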
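Read-out is percentage of cells bearing a perinucleolar compartment, from automated 20x imaging of fixed, Hoechst-stained PC3M PTB-GFP cells. Cells were seeded 4 h, then exposed 16 h to compound (23 nl of library stock) in duplicate plates.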
HPGD inh – qHTS Assay for Inhibitors of HPGD (15-Hydroxyprostaglandin Dehydrogenase); AID 894, 2007; purified HPGD, NADH fluorescence kinetic, PGE2 substrate; Potency, µM, inactives show at the top dose activity change, negative = inhibition, most hits filed as inhibitors; 150,000 tested, 4.3% active; active means well fitted inhibition curve with a large enough effect, not every such curve was filed as active; inconclusive means small, poorly fitted or top-dose-only effect, or another doubt; inactive means no such curve, though single readings can be large or run the other way; further: potency means the concentration at half of the fitted maximal effect
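20 nM HPGD preincubated 15 min at room temperature with compound in 50 mM Tris-HCl pH 8, 0.01% Tween 20. Started with 1 mM NAD+ and 30 uM prostaglandin E2; NADH fluorescence (360/450 nm) read 5 times over 30-s intervals, last minus first.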
ALOX12 inhib – qHTS Assay for Inhibitors of 12-hLO (12-human lipoxygenase); Potency, µM (series often up to 57.1 µM), inactives show at the highest dose activity change, negative = inhibition, most hits filed as inhibitors; 150,000 tested, 0.12% active; purified 12-hLO, xylenol orange hydroperoxide absorbance; further: potency means the concentration at half of the fitted maximal effect; nearly all actives have a fitted effect of over 55% in size
Target sequence (P18054 whole entry, looked up): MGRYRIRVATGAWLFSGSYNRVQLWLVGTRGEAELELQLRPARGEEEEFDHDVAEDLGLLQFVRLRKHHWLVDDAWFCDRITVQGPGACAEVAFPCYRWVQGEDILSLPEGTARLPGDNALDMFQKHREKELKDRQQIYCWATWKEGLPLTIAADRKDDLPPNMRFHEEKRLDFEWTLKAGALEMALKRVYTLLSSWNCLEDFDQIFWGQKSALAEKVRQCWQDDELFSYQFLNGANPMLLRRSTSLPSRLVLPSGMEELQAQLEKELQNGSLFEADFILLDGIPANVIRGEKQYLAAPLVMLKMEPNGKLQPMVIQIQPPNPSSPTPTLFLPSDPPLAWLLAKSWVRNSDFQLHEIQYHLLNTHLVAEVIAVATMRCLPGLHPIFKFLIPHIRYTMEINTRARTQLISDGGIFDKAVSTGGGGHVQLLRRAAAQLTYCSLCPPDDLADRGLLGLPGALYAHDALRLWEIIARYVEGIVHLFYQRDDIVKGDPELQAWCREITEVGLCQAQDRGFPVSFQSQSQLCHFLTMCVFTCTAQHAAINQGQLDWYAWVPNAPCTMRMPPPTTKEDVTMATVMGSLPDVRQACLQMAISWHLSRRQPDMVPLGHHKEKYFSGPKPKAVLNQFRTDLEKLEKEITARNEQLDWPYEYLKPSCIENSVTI
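Hydroperoxide formation by human 12-lipoxygenase from 40 uM arachidonic acid was followed colorimetrically via ferric-xylenol orange complex, using the 573/405 nm absorbance ratio. Enzyme concentration was 150 nM, with 30 min reaction at room temperature.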
The depositor's hits bear a star; u = inconclusive; x = no result given; [ ] = dose if it differs, or a comment. Unless noted, the call rests on the fitted dose curve; in most records, active means well fitted curve in the direction sought with a large enough effect; inconclusive means small, poorly fitted or top-dose-only effect, or another doubt; inactive means no such curve, though single readings can be large; an effect the other way counts as inactive or inconclusive. Unless noted, on the % scale 0 is the no-effect control and ±100 the full control effect.

SMILES	IMPase inh	IMPase Li cell	ALOX15B inhib	PNC assembly inh	HPGD inh	ALOX12 inhib
CC1CC(C)CN(CC(O)COCCOc2ccc(Br)cc2)C1 (configuration not stated)	x	0%	x	-102*	-5%	-3%
CC1=C/C(=C\c2ccc3c(c2)OCO3)C(=O)S1	-1	-8%[38.3 µM]	-3%	-85*	-20%	u
COc1ccc2c(c1)C(=O)[C@H](OC(=O)N[C@H](C)C1CCCCC1)[C@@H](c1ccc(OC)c(Br)c1)O2	x	8%	x	x	-3%	x
NC(=O)CCCCC(N)=O	x	15%	3%	x	-17%	-4%
COc1ccccc1N1CCN(C2=NS(=O)(=O)c3ccccc32)CC1	7	20%[38.3 µM]	0%	41	-8%	0%
O=C(Nc1ccc(S(=O)(=O)NC2=NCCCCC2)cc1)c1ccc2ccccc2n1	x	6%	x	x	x	x
FC(F)(F)c1cccc(N2CCN(Cc3nnc(-c4ccc5c(c4)OCO5)o3)CC2)c1	12	x	x	x	x	x
O=C(NCC1CCCO1)c1csc2c1CCCC2 (configuration not stated)	4	15%[38.3 µM]	7%	-14	20µM*	-6%
COc1ccc(N2CSC3=C(C#N)C(c4cc(OC)ccc4OC)CC(=O)N3C2)c(OC)c1 (configuration not stated)	-1	10%[38.3 µM]	10µM*	1	7.9µM*	u
COC(=O)c1cccc(NS(=O)(=O)c2ccc(OC)cc2)c1C	4	2%	x	u	-18%	-2%
COC(=O)c1cccc(NC(=O)c2cnoc2C)c1	5	3%	x	-119*	-21%	6%
Cc1cnc(C)c(N2CCC(C(=O)NCc3cccs3)CC2)n1	-3	4%[38.3 µM]	-3%	-127*	-12%	-5%
CCCC1(C(=O)O)NC(c2ccccc2O)C2C(=O)N(Cc3ccccc3)C(=O)C21 (configuration not stated)	8	5%[38.3 µM]	12%	-110*	-9%	-12%
CCN(CC)CCCn1c(-c2ccccc2)nc2c(NCCOC)nc(C)nc21	x	8%	10%	x	u	-1%
N#C/C(=C/c1cn[nH]c1-c1ccc(Br)cc1)C(=O)O	x	-1%	x	x	x	x
COc1ccc(OC)c(NC(=O)CN2C(=O)NC3(CCOc4ccccc43)C2=O)c1 (configuration not stated)	-5	36%[38.3 µM]	4%	-3	-4%	3%
Cc1cccc(/C=C(\c2nc3ccccc3[nH]2)S(=O)(=O)c2ccccc2)c1	20	-8%	x	-82*	-23%	-2%
C=C(C)CSc1nc2ccccc2[nH]1	x	-7%	x	32	u	4%
c1ccn2cc(C34CC5CC(CC(C5)C3)C4)nc2c1	x	31%	x	x	x	x
CC(=O)NCCn1c(SCC(=O)NCCC2=CCCCC2)nc2ccccc2c1=O	6	-13%[38.3 µM]	-10%	u	-7%	2%
COc1ccc(C2C(C(=O)c3ccco3)=C(O)C(=O)N2c2nnc(C)s2)cc1 (configuration not stated)	x	11µM*	x	x	x	x
CC(NC(=O)Nc1ccc(Cl)cc1)C(c1cccs1)N1CCOCC1 (configuration not stated)	-5	26%[38.3 µM]	1%	-19	-1%	0%
COc1ccccc1-n1c(SCC(=O)NC(C)(C)C)nnc1-c1ccco1	u	4%	x	-25	16µM*	-2%
O=C1C(=O)N(CNc2ccccn2)c2ccccc21	4	-1%[38.3 µM]	-7%	18	-17%	2%
O=S(=O)(c1ccccc1)N1CCC2(CCN(c3cccc(-c4ccccc4)c3)CC2)CC1	x	1%	-1%	x	u	-5%
SMILES	IMPase inh	IMPase Li cell	ALOX15B inhib	PNC assembly inh	HPGD inh	ALOX12 inhib
Cc1sc2ncnc(SCC(=O)NCC(C)C)c2c1C	2	8%[38.3 µM]	0%	27	16µM*	-1%
COC(=O)Cc1c(C)c2ccc(OCC(C)=O)c(C)c2oc1=O	8	10%[38.3 µM]	5%	-26	u	-3%
Cc1cccc(N2C(=O)/C(=C\c3ccc(OC(F)F)cc3)c3ccccc3C2=O)c1	-3	0%	x	-13	10µM*	1%
CC1(C)Cc2nc3oc4c(=O)n(CC(=O)Nc5ccccc5)cnc4c3cc2CO1	0	-6%	x	28	-9%	-1%
CSc1ccccc1C(=O)N1CCN(c2ncccn2)CC1	x	8%	x	x	x	x
CN1C(=O)S/C(=C/c2cccn2-c2cccc(C(=O)O)c2)C1=O	x	-5%	x	x	x	x
COc1ccc(N=Nc2cnc(C)nc2-c2ccccc2)cc1	-5[1.84 µM]	27%[38.3 µM]	-9%[11.4 µM]	-85*	-24%	-1%
COc1ccc(N2CCN(C(=O)CC34CC5CC(CC(C5)C3)C4)CC2)c([N+](=O)[O-])c1	x	9%	x	-29	u	-2%
O=C1/C(=C/N(C(=O)c2ccco2)c2ccc(Br)cc2)Sc2ccccc21	x	3%	x	172	32µM*	-2%
Cn1cccc1C(=O)C(=O)Nc1ccc(Cl)cc1	5	-1%[38.3 µM]	-4%	24	-6%	1%
CC(=O)Nc1ccc(S(=O)(=O)Nc2nc3ccc(C)cc3s2)cc1	3	-5%[38.3 µM]	1%	u	-21%	-8%
CCc1cccc(NS(=O)(=O)c2c(C)n[nH]c2C)c1	4	0%	x	-100*	-11%	1%
COc1ccc(-n2c(SCC(=O)Nc3ncc(Cl)cc3Cl)nc3ccccc32)cc1	x	7%	x	x	x	x
CC(C)c1nc(SCC(=O)N2CCOCC2)c2c(=O)n(C)c(=O)n(C)c2n1	-1	2%[38.3 µM]	-3%	-106*	-7%	4%
Cc1ccc(Cn2ncc(Cl)c(Cl)c2=O)cc1	x	0%	x	-105*	-8%	-2%
Cc1ccc2c(c1)N[C@H](c1ccc(C(=O)O)cc1)c1cccn1-2	x	-20%	-9%[11.4 µM]	x	u	-7%[11.4 µM]
COC(=O)[C@H](C)NC(=O)Nc1cc(OC)ccc1OC	2	1%	1%	u	-7%	4%
Cc1cccc(C)c1N1CCN(c2nc(N(C)C)oc(=O)c2C#N)CC1	-9	-2%[38.3 µM]	7%	56	u	4%
CCCC(=O)c1cc(O)c(O)cc1O	x	25%	u	x	6.3µM*	-23%
CN(C)/N=C/c1c(O)ccc2ccccc12	-5	23%[38.3 µM]	-15%	-3	32µM*	-11%
CCN(CC)c1ccc(/C=N/NC(=S)NC)c(O)c1	x	12%	x	x	x	x
CCCN1C(=O)c2cccc3c(N4CCCCC4)ccc(c23)C1=O	x	1%	x	-88*	-13%	0%
O=C1C2C3C=CC(C3=C(c3ccccc3)c3ccccc3)C2C(=O)N1Cc1ccccc1 (configuration not stated)	11	16%[38.3 µM]	-17%	-16	40µM*	-3%
